Screen size: about 48,000 compounds; about 13,000 (27%) showed an effect of 50% or more. Some of the results follow.

The experiment has as its system Wolbachia pipientis. The experiment in a line: Anti-Wolbachia Cell-Based Screen. The format is functional. Set-up: scale not given: in the data most compounds retested in dose-response had high values. The following applies: 5 µM.
With `CCN(Cc1ccoc1)c1ncc(S(N)(=O)=O)s1`, the “Percent Effect” value was -17.75%.
With `CC(c1ccon1)N(C)C(=O)C1CCN(C(=O)C2CC2)CC1` (stereo not drawn) the figure was 3.184%; with `CCOCc1cnc2n1CCN(Cc1scnc1C)C2C.O=C(O)C(F)(F)F` (stereo not drawn), -10.4%.
Under `CN1CCCN(C(=O)c2cc3c(s2)CCN3C(=O)c2ccccc2)CC1` stands -3.728%.
With `COc1cccc(CNC(=O)NC2(c3nc(C)no3)CCCCC2)c1` the figure was -3.756%; with `O=C1OC2(CCN(CC3CCCO3)CC2)CN1CCc1ccccc1` (stereo not drawn), 4.853%.
As for `CNc1cc2c(nn1)CCN(C(=O)c1ccccc1-n1cccn1)C2`, the “Percent Effect” value turned out to be 88.38%.
`CCOC(=O)c1ccccc1NC(=O)CN(C)Cc1ccccc1Cl.O=C(O)C(=O)O`: the “Percent Effect” value is 16.66%.
With `COc1ccc(OCC(=O)NC(C)c2ccccc2)c(C(=O)O)c1` (stereo not drawn) the figure was -7.994%; with `CC(=O)Nc1ccc(C(=O)N2CCOc3nc(C)ccc32)cc1`, -10.66%.
Under `c1cc(CN2CCCCC2c2ccc(Nc3cnccn3)nc2)ccn1` (stereo not drawn) stands 159%.
Consider `Cc1noc(C)c1C(=O)NCC(c1ccsc1)N(C)C` (stereo not drawn), for which the “Percent Effect” value is 115.3%.
Under `Cc1cc(C)n(CC2CCCCN2C(=O)c2ccc3nncn3c2)n1` (stereo not drawn) stands 3.82%.
With `CC(C)C(=O)NC1COC2(CCN(C(=O)c3cccnc3)CC2)C1` (stereo not drawn) the figure was 16.59%; with `O=C(CN1CCN(c2ncccn2)[C@@H]2CS(=O)(=O)C[C@@H]21)N1CCCCC1`, -9.163%.
Under `O=C(O)c1csc(S(=O)(=O)N2CCN(Cc3ccc(Cl)cc3)CC2)c1` stands 3.67%; under `CCC(Oc1ccc(N(C)S(C)(=O)=O)cc1)C(N)=O` (stereo not drawn), 16.67%; under `Cn1ccc(C(=O)N2CCN(CCc3ccccc3)CC2)cc1=O`, -2.355%.
Consider `COc1ccc(-n2ncc(C(=O)NCC3COC(C)(C)O3)c2N)cc1` (stereo not drawn), for which the “Percent Effect” value was -3.479%.
Under `Cc1nn(C)c(C)c1OCC(=O)NCC(O)c1ccco1` (stereo not drawn) stands 9.29%; under `CN(Cc1cnn(C)c1)C(=O)c1ccc(=O)n(Cc2ccccc2)n1`, 97%; under `Cn1c(Cn2ncc(N3CCCCC3)cc2=O)nc2ccccc21`, 93.17%.
With `COCCN1C(=O)CCC12CCN(C(=O)CNC(C)=O)CC2` the figure was 102.7%.
With `COc1ccc(C)cc1NC(=O)Cn1nc(C)c(C#N)c1N` the figure was -0.6679%; with `CCC(C)n1cnc(S(=O)(=O)N(C)C)c1` (stereo not drawn), -2.659%; with `O=C(C1CCSCC1)N1CC[C@H]2OCC[C@@]2(COCC2CC2)C1`, -16.75%.
`CC(C)(C)c1ccn(C2(C(=O)O)CCN(c3nccc(N)n3)CC2)n1`: the “Percent Effect” value is -5.25%.
With `O=C(O)C(F)(F)F.O=c1ccc2c(n1CC1CC1)CCC(NCc1cccs1)C2` (stereo not drawn) the figure was 108.8%; with `Nc1cc(CC2COc3ccccc3C2)ccn1` (stereo not drawn), -18.54%; with `Cc1cccnc1NC(=O)CSc1ccc2c(c1)OCCO2`, -1.464%.
Under `CCN(Cc1ccc2c(c1)OCO2)Cc1nc2c(cnn2C)c(=O)[nH]1` stands 112.4%; under `CN1[C@H](Cn2cncn2)C[C@@H]2CN(Cc3ccsc3)CC[C@@H]21.O=C(O)C(F)(F)F.O=C(O)C(F)(F)F`, -21.59%.
Turning to `O=C(Cc1ccccc1Br)NCC(=O)Nc1cn[nH]c1`, the “Percent Effect” value is -11.75%.
With `COc1cccc2c1OCC(C(=O)N(Cc1ccncc1)CC(C)C)C2` (stereo not drawn) the figure was -1.678%; with `Cc1nc(NCCc2noc(C3CCCO3)n2)c2sccc2n1` (stereo not drawn), 194.7%; with `O=S(=O)(CCc1ccccc1)Cc1nc(C2CC2)no1`, 20.48%.
In the case of `CCc1c(C)nc2ccccc2c1N1CCC(C(=O)NC)CC1`, the “Percent Effect” value is on record as -7.875%.
Consider `COC(=O)[C@H]1C[C@@H](O)CCN1S(=O)(=O)c1cc(Cl)ccc1OC`, for which the “Percent Effect” value is given as -10.78%.
Under `CC(C)CNc1nccc(-c2cnc3sc(Cl)cn3c2=O)n1` stands 98.56%; under `CCC1(CNCc2ncc[nH]2)CCCC1`, -14.89%; under `CN(Cc1noc(C(C)(C)C)n1)C1CCCN(c2cccnn2)C1` (stereo not drawn), 102.2%.
As for `CC(C)(C)C(=O)N[C@H]1C[C@@H](Cc2cc(CN3CCOCC3)on2)C1(C)C`, the “Percent Effect” value is listed as -2.41%.
With `Cc1nc(CN[C@H]2CCCN(C(=O)OC(C)(C)C)C2)cs1` the figure was 1.8%.
Under `COc1cc(C)cc(C(C(=O)O)N2CCN(C3CCCC3)CC2)c1OC` (stereo not drawn) stands -14.27%; under `O=C(NCc1cccc(F)c1)Nc1ccn(CCN2CCOCC2)n1`, -19.73%.
Consider `CN(C)c1ccc(C(=O)N2CCN(C(=O)N3CCCCC3)CC2)nn1`, for which the “Percent Effect” value is listed as 6.871%.
Under `Cc1cc2[nH]c(=O)c(=O)[nH]c2cc1S(=O)(=O)NC1CCCCC1` stands 114.9%; under `COC(=O)N1CCc2ccccc2C1C(=O)NCc1cccs1` (stereo not drawn), 1.281%; under `COC(CNC(=O)c1cn(C)nn1)c1ccccc1C` (stereo not drawn), -14.48%.
With `CC(=O)NC1CCN(c2cc(-c3ccccc3)nc3c(C)c(C)nn23)C1` (stereo not drawn), the “Percent Effect” value is given as -1.812%.
For `Cc1cc(C)n(C2CN(CC(O)COc3ccc(F)cc3)C2)n1` (stereo not drawn), the “Percent Effect” value is given as 3.815%.
Take `CN1CCC2(C=C(C(=O)N3CCCC3)c3ccccc32)CC1.O=C(O)C(F)(F)F`: the “Percent Effect” value is given as -7.584%.
With `CC(=O)NCCNC(=O)NCCc1c(C)cc(C)cc1C` the figure was -0.992%.
For `O=C(O)C(F)(F)F.O=C(O)C(F)(F)F.c1cc(CN2C[C@@H]3OCCN(CC4CC4)[C@@H]3C2)n[nH]1`, the “Percent Effect” value was determined as 105.8%.
With `NC(=O)c1cccc(NC(=O)CSc2ccc3c(c2)CCC3)c1` the figure was 10.83%; with `N#Cc1ccccc1OCCN1CCC(C(=O)N2CCOCC2)CC1`, -3.937%.
Under `Cn1cc(Br)cc(NC(=O)CC2CCC2)c1=O` stands 5.375%; under `O=C(c1cnccn1)N1CCN2C[C@H](OCc3ccccn3)C[C@H]2C1`, 1.808%; under `Cc1cncnc1C1CCN(C(=O)CN(C)C)CC1`, 107.4%.
Under `Cc1cccc(CNCC2COC3(CCCC3)O2)c1C` (stereo not drawn) stands -2.633%; under `CC1COCCN1C(=O)COc1ccc(Oc2ccccn2)cc1` (stereo not drawn), 102.9%.
Consider `O=C(O)C(F)(F)F.O=C(c1ccco1)N1CCOCC2(C1)CN(c1cccnc1)C(=O)CO2` (stereo not drawn), for which the “Percent Effect” value is 102.4%.
Turning to `Cc1nn2cccnc2c1C(=O)NCc1ccnc(OCC2CC2)c1`, the “Percent Effect” value was 2.843%.
With `Cc1nnc2n1CCN(C(=O)c1cnc3c(cnn3C(C)C)c1)C2` the figure was -12.78%; with `Cc1cc(C(=O)N2CCN(C(=O)CCC3CCCCC3)CC2)n(C)n1`, -12.7%.
With `CC(C)(C)NC(=O)N1CCC(NC(=O)Cc2cccnc2)CC1` the figure was -14.05%.
With `CC(C)(C)n1ncc2c(=O)[nH]c(N3CCN(CC(F)F)CC3)nc21` the figure was 4.311%; with `CCSCCNC(=O)C(c1cccc(F)c1)N(C)C` (stereo not drawn), -18.47%; with `CN(C)C(=O)COCC1CN(S(C)(=O)=O)Cc2ncn(C)c21.O=C(O)C(F)(F)F` (stereo not drawn), 94.11%.
With `O=C(NCC1CCOC1)c1cc(-c2ccccc2Cl)[nH]n1` (stereo not drawn), the “Percent Effect” value amounted to -16.18%.
With `COc1ccc(S(=O)(=O)NCCCc2ccc(N(C)C)cc2)cc1Cl` the figure was 10.52%.
With `Cc1cccc(CN2CCC3(CC2)CN(c2cccnc2)C(=O)CO3)n1.O=C(O)C(F)(F)F.O=C(O)C(F)(F)F` the figure was 90.31%; with `Cc1cccc(C(=O)N2CCCC2)c1NCC(=O)NC(C)(C#N)C1CC1` (stereo not drawn), 5.415%; with `Cc1cc2n(n1)CC(CNCc1ccc(-n3cccn3)nc1)CN2` (stereo not drawn), -3.824%.
Under `CN1CCC(Cc2noc(-c3cn(Cc4ccccc4Cl)nn3)n2)CC1` stands 21.53%; under `CN(C)C(=O)C1CCCN(C(=O)c2ccccc2-n2cc(CN)cn2)C1` (stereo not drawn), 125.8%.
With `CCS(=O)(=O)c1ccc(NCc2csc(C(C)C)n2)cc1`, the “Percent Effect” value was 5.353%.
With `CCN1CCN(C(=O)NC(C)c2noc(-c3ccccc3)n2)CC1` (stereo not drawn) the figure was 0.3597%; with `COC(=O)N1CCc2ccccc2C1C(=O)NCc1nc(C)no1` (stereo not drawn), 2.573%.
Under `CC(=O)N1CCC[C@H]1C(=O)NCCOc1cccc(Cl)c1` stands 1.208%.
With `O=C(CSC1=NS(=O)(=O)c2cc(F)ccc2N1)c1ccccc1` the figure was 100.3%; with `CCNC(=O)CN1CCC(c2cc(OC)cc(OC)c2)C1` (stereo not drawn), -11.46%.
As to `CN(Cc1ccccc1NCc1cscn1)C(=O)c1cccs1`, the “Percent Effect” value is -0.6624%.
With `Cc1ccc2c(c1)c(CNC(=O)C1CC(=O)N(C3CCCC3)C1)nn2C` (stereo not drawn) the figure was -26.6%; with `CCN(C)Cc1cccc(CNC(=O)CSCc2ccccn2)c1`, 99.73%.
Under `O=C(C1CCCCC1)N1CCCC([C@@H]2C[C@H](C(F)F)n3ncnc3N2)C1` (stereo partly drawn) stands 100.7%; under `COc1c(CNCc2cccc(Cn3cncn3)c2)c(C)nn1C`, 94.36%.
With `CCCC(=O)NC1CCCN(c2cncc(Br)c2)C1` (stereo not drawn) the figure was 2.547%.
As for `O=C(CC1CCCN1S(=O)(=O)N1CCCCC1)c1cccs1` (stereo not drawn), the “Percent Effect” value is recorded as -4.447%.
Under `CCN(CC(=O)NC)C(=O)Cc1csc(C(C)C)n1` stands -3.04%; under `Cn1cc(C(=O)N2CC[C@@]3(O)CCN(C(=O)C4CCCC4)C[C@H]3C2)cn1`, 2.716%.
Under `CCCc1cc(NC(=O)c2cccc(N3CCCNC3=O)c2)n[nH]1` stands 11.29%; under `CN1C[C@@H](NC(=O)c2ccccc2)C[C@H]1c1nc(-c2cnccn2)no1`, -2.532%.

The record behind these values is ChEMBL document CHEMBL3988442, “University of Dundee, Small-Polar-MMV Screening Library” (2021).
